# Assay results published in the supplement of paper PMC12636033.
# ± gives the standard deviation of the averaged measurements. Over roughly 33,000 sequences, “E-score (rank enrichment, -0.5 to 0.5)” has its median near -0.0028; the highest 2% begin near 0.23. The full list was thinned out, with the highest values kept by preference.
# Test system: 2Sb-muMax20 (muMax20 with two 1,3-bis(methyl)benzene Cys staples, A13C/A17C and Q88C/A92C, C-terminal Lys)
# Test: PBM 8-mer E-score (E-score (rank enrichment, -0.5 to 0.5)); higher = stronger preferential binding
# Procedure: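 Protein binding microarray (universal PBM chip covering all 10-mers in fixed probe flanks) with chemically synthesized human Max(13-93) bHLH-LZ analogs (not full-length Max) bearing noncanonical residues (hArg, Tha, Aib, Nle at 65) and aromatic Cys staples. Read-out per 8-mer (and its reverse complement): E-score (rank-based enrichment, -0.5 to 0.5) and Z-score of median probe intensity.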
row,Sequence,PBM 8-mer E-score
1,CACGCGGG,0.115 ± 0.007
2,ACATGGGG,0.267 ± 0.045
3,ACTACGTC,0.0847 ± 0.0011
4,CAGTATAC,0.0863 ± 0.1
5,AGTGGGGG,0.085 ± 0.077
6,GTTTACGA,0.233 ± 0.0029
7,GACTTTCC,-0.0524 ± 0.043
8,GGTGGGGA,0.302 ± 0.032
9,AACCCCAA,0.331 ± 0.019
10,GTGTTAAC,-0.018 ± 0.016
11,CGCATGCA,0.171 ± 0.028
12,AGTACGTC,0.257 ± 0.02
13,ATGAGGGG,0.267 ± 0.0094
14,ACTATAAG,0.0622 ± 0.044
15,CCCCCAAA,-0.215 ± 0.027
16,ACTTGGGC,0.0763 ± 0.039
17,AACTAATA,0.263 ± 0.029
18,ATGGTTAC,-0.0452 ± 0.019
19,CTTCGTCC,-0.084 ± 0.06
20,AGTATTCC,0.115 ± 0.061
21,CTATTATA,0.0823 ± 0.013
22,GATACAAA,0.0261 ± 0.058
23,ACCCCGAT,0.136 ± 0.042
24,GATTCATA,0.178 ± 0.02
25,GTGCAATA,0.118 ± 0.07

row,Sequence,PBM 8-mer E-score
1,ATATGGCG,0.123 ± 0.007
2,CATGTATA,0.15 ± 0.062
3,AATACGCA,0.251 ± 0.0039
4,AACGTTAC,0.0258 ± 0.019
5,AATGTAAA,0.211 ± 0.015
6,CCGCATAA,0.184 ± 0.0044
7,CATCCCCA,0.141 ± 0.047
8,CATTCGTC,-0.00288 ± 0.012
9,GAGGCTCC,-0.117 ± 0.064
10,AAAATATG,0.143 ± 0.05
11,AGCGAGGA,-0.0458 ± 0.014
12,AACTTCAA,0.00863 ± 0.015
13,AGCGCAGA,-0.126 ± 0.074
14,ACGTGCAC,0.281 ± 0.028
15,CGGTCGGA,-0.196 ± 0.0063
16,GGATCTTA,-0.014 ± 0.071
17,ACCCAAAG,0.0519 ± 0.028
18,AAACATAT,0.247 ± 0.042
19,ATACGCAG,-0.0883 ± 0.0056
20,CAAGCATC,-0.0457 ± 0.013
21,AACGTATA,0.251 ± 0.032
22,AACCTATA,0.0842 ± 0.034
23,GATTAATC,-0.0411 ± 0.03
24,TGAATTAA,0.255 ± 0.0052
25,ATTTGTTG,0.232 ± 0.0078

row,Sequence,PBM 8-mer E-score
1,ACCCAAGA,0.0956 ± 0.071
2,AGAACCAG,-0.11 ± 0.019
3,AAGTACGC,0.0498 ± 0.026
4,GATAGATA,-0.0327 ± 0.03
5,CGTACAAG,-0.0151 ± 0.087
6,AGTGATTA,0.0652 ± 0.034
7,GATAATAA,0.191 ± 0.037
8,CCCCACCC,0.282 ± 0.076
9,AGCATTGG,-0.0228 ± 0.0039
10,AAATAGAC,0.235 ± 0.0036
11,TACATAAA,0.242 ± 0.046
12,ACCTGTCC,0.0598 ± 0.062
13,GAGTTAAC,0.0742 ± 0.055
14,ATATGAAC,0.111 ± 0.0082
15,AGGTCAGG,-0.187 ± 0.011
16,GAATTCCA,0.0438 ± 0.014
17,CCAACACC,-0.11 ± 0.046
18,ACAGGACA,-0.0877 ± 0.075
19,ACTAATAT,0.0629 ± 0.074
20,GGGAATCA,-0.0266 ± 0.031
21,CCGTAACC,-0.243 ± 0.07
22,AAATTGCA,0.0694 ± 0.01
23,ACAAATGT,0.148 ± 0.026
24,GACGTGGC,-0.00165 ± 0.017
25,ACGGACTG,-0.167 ± 0.011

row,Sequence,PBM 8-mer E-score
1,CCATCGAG,-0.0349 ± 0.043
2,AACGCTCT,-0.0435 ± 0.014
3,AGGGCGGA,-0.228 ± 0.016
4,ACTGGGTG,0.00505 ± 0.024
5,AATCCCCA,0.258 ± 0.01
6,AAAGATAA,0.124 ± 0.033
7,CCACGTGA,0.377 ± 0.034
8,CAATGCTA,0.00426 ± 0.07
9,CCGTGCAC,0.126 ± 0.009
10,GCGCTGAC,0.0819 ± 0.0047
11,GGGGGATA,0.0584 ± 0.079
12,ACTCTTTC,0.0291 ± 0.035
13,GGAAAGCC,-0.00378 ± 0.093
14,CATATTAA,0.238 ± 0.062
15,AGCCTAGA,-0.0899 ± 0.028
16,TACATGCA,0.181 ± 0.0009
17,GAACCACC,-0.0303 ± 0.047
18,ACTATATA,0.285 ± 0.058
19,CGTTCTAC,0.0207 ± 0.027
20,CCCGAAAA,0.0645 ± 0.051
21,CCTTGTTC,-0.00956 ± 0.048
22,ATTTACGA,0.13 ± 0.011
23,CCGTTTAA,-0.0517 ± 0.035
24,GATTGCGA,-0.103 ± 0.03
25,ACAACCAC,0.076 ± 0.093

row,Sequence,PBM 8-mer E-score
1,AGGCGGGG,0.259 ± 0.092
2,AATCCCGT,-0.000655 ± 0.018
3,AGCTCTAG,-0.0829 ± 0.017
4,ATGGCCAC,-0.0293 ± 0.011
5,AGTTAACA,0.138 ± 0.09
6,CCATTTTA,0.0822 ± 0.0077
7,GCTATATA,0.173 ± 0.019
8,ACGCACAT,0.235 ± 0.024
9,AATACTCA,0.102 ± 0.013
10,CGTCTAGA,-0.162 ± 0.029
11,ATATAACG,0.288 ± 0.0086
12,AACACAAG,0.141 ± 0.016
13,ATATTTAC,0.22 ± 0.028
14,CAGCCCCA,0.166 ± 0.062
15,ATTACCCG,0.0122 ± 0.03
16,CCGCTGTA,-0.00727 ± 0.018
17,AAGGCCCG,-0.159 ± 0.055
18,ATGGGGCG,0.305 ± 0.011
19,AGGGTTCC,-0.294 ± 0.015
20,AGTGGGTA,0.121 ± 0.042
21,GAGTGCAC,-0.0155 ± 0.11
22,CCTCCCAA,0.0447 ± 0.088
23,ATAGATAC,0.239 ± 0.02
24,ATAGCAAT,0.234 ± 0.05
25,ATACACAT,0.244 ± 0.02

row,Sequence,PBM 8-mer E-score
1,ATATACTC,0.173 ± 0.053
2,ATAATCAA,0.0744 ± 0.015
3,CAACACGC,0.161 ± 0.065
4,CGCTATTA,-0.0606 ± 0.018
5,CTACGTGA,0.0198 ± 0.047
6,GCCAAATA,0.136 ± 0.0084
7,AGCCCACA,0.2403 ± 0.0014
8,AGACAAAA,-0.00983 ± 0.042
9,ACCCAAGC,-0.0166 ± 0.044
10,GTGATCAA,-0.00195 ± 0.013
11,GAAATACA,-0.0423 ± 0.015
12,CAAAGCAA,0.173 ± 0.058
13,AAAAATAA,0.0834 ± 0.061
14,ATTCATTG,0.0825 ± 0.018
15,ACCACCCG,-0.0962 ± 0.022
16,ATTTGAGA,0.152 ± 0.034
17,AGCGGTAA,-0.128 ± 0.0078
18,AGATGTAT,0.181 ± 0.031
19,ACGGTCTC,-0.174 ± 0.083
20,ACTAGTAG,0.113 ± 0.013
21,ATCTCTGC,0.124 ± 0.041
22,ACAACACC,0.257 ± 0.014
23,ACGCGAAG,-0.0725 ± 0.09
24,CCACGCGA,0.0259 ± 0.0059
25,CCATGCGA,0.0911 ± 0.01

row,Sequence,PBM 8-mer E-score
1,GTTCGCTA,-0.0331 ± 0.033
2,ATTCCGCC,0.107 ± 0.039
3,AACAACAA,0.194 ± 0.033
4,TAAATTCA,0.111 ± 0.075
5,AAGGCAAT,0.0342 ± 0.0041
6,ATGGCGCA,0.239 ± 0.057
7,CCTACTAG,0.0815 ± 0.034
8,ATCGTTAG,-0.0184 ± 0.067
9,AGTGGGTG,0.259 ± 0.0086
10,ACAACCAT,0.266 ± 0.01
11,GCTTATTA,0.1305 ± 0.0011
12,AATAAAAA,0.187 ± 0.046
13,ATTCCCCC,-0.0763 ± 0.046
14,GACAATGC,0.0134 ± 0.02
15,TGCGAGCA,0.146 ± 0.052
16,ACCGTGAG,-0.24 ± 0.025
17,AAATAGGC,0.0499 ± 0.12
18,GGCTCCGA,-0.22 ± 0.014
19,GGGATCCC,-0.2 ± 0.043
20,GTCCCCGA,0.0628 ± 0.032
21,ACTGAGAA,-0.135 ± 0.097
22,GGTGGGCA,0.262 ± 0.0056
